From PubChem BioAssay
Sampled rows, rich in hits. Any-hit rate of the full collection: about 1.4%.
p53 reactivation – re-activators of mutant p53 | H1299 p53-A138V BP100-luciferase reporter, luminescence, 24 h | Potency, µM (top dose mostly 92.2 µM), without a hit: at the highest dose activity change, positive = activation, hits mostly activators | 320,000 compounds, 0.063% hits | AID 504706; further: potency means the concentration at half of the fitted maximal effect; % of control where 0% means no effect; nearly all actives have a fitted effect of over 45% in size
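p53-null H1299 cells stably carrying temperature-sensitive p53-A138V and a BP100-luciferase reporter were pinned with compounds (4-point, 1:5 series) and held 24 hrs at 37 deg C. Luminescence was read 10 min after detection reagent.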
ASM inhibitor – inhibitors of human secretory acid sphingomyelinase. P17405. placental ASM, HMU-PC fluorogenic substrate, 60 min. Potency, µM (titrated, usually from 57.5 µM), without a hit: top-dose activity change, negative = inhibition, actives largely listed as inhibitors. 340,000 compounds, 0.006% hits; further: potency means the concentration at half of the fitted maximal effect
Target sequence (P17405 47-631 limits assumed): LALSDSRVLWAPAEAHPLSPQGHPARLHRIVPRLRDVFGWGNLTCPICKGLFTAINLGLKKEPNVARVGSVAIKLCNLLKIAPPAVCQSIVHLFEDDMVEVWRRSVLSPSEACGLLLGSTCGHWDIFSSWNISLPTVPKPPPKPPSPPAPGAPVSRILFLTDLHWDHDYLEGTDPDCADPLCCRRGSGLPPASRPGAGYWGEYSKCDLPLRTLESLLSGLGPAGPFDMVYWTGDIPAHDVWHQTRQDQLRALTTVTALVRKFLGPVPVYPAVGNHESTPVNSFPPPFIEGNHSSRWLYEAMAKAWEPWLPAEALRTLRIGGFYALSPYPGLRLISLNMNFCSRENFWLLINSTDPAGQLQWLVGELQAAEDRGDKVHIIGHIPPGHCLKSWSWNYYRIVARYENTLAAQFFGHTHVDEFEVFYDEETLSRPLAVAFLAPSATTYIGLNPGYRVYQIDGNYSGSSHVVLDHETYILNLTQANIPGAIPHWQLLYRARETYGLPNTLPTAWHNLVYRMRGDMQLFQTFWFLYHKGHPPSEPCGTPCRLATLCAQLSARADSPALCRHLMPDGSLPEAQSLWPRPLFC
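Steps: dispense placental human ASM, pin compound, wait 10 min at room temperature, add HMU-PC0 substrate at 9 uM final, incubate 60 min at 37 °C, add stop solution raising pH to 10, read fluorescence.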
uPA surface inh – cell surface uPA generation inhibition; cell surface uPA generation assay, qHTS; 330,000 compounds, 0.31% hits; AID 540303; Potency, µM (top dose mostly 38.3 µM), without a hit: top-dose activity change, negative = inhibition, actives largely listed as inhibitors; active means well fitted inhibition curve with a large enough effect; inconclusive means small, poorly fitted or top-dose-only effect; inactive means no such curve, though single readings can be large or run the other way; tested in mouse RAW 264.7 cells; further: potency means the concentration at half of the fitted maximal effect; on the % scale 0 is the no-effect control and ±100 the full control effect; nearly all actives have a fitted effect of over 55% in size
KCNH2 3.1 block – blocks the human KCNH2 3.1 channel isoform; U2OS KCNH2 3.1, thallium flux FluxOr; stronger effect = lower value; activity change, % (tested at about 1.8 µM); 340,000 compounds, 0.95% hits; AID 720553;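 active means maximum activity change below -70%; inconclusive means maximum activity change from -70% to -50%; inactive means maximum activity change above -50%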;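 further: thallium influx rate constant from kinetic fluorescence after stimulation buffer; on the % scale 0 is the no-effect control and ±100 the full control effect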
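Channel expression came from 3.1 mutant virus (1.77 x 10^8 /mL) applied to suspended U2OS cells for 4 h. Flux was tracked with FluxOr dye plus Red40 quencher, and kinetic rate constants normalized to controls.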
hERG WT inh – KCNH2 (human, wildtype) channel inhibition; AID 720551; U2OS, BacMam KCNH2, thallium flux FluxOr; stronger effect = lower value; 340,000 compounds, 0.37% hits; activity change, % at 1.84 µM; Q12809;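 active means maximum activity change below -70%; inconclusive means maximum activity change between -70% and -50%; inactive means maximum activity change above -50%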; further: on the % scale 0 is the no-effect control and ±100 the full control effect
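U2OS cells were transduced with wild-type KCNH2 virus (2.03 x 10^8 / mL) for 4 h at room temperature, then cultured overnight at 37 C. Thallium flux was read with FluxOr dye. Rate constants were normalized to DMSO controls.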
MmCpn inh – M. maripaludis TRiC chaperonin inhibition; purified Mm-Cpn ATPase, ADP Transcreener TR-FRET; Potency, µM (titrated, usually from 76.9 µM), for the others: top-dose activity, negative = inhibition, actives largely listed as inhibitors; 330,000 compounds, 0.031% hits; AID 504842; further: potency means the concentration at half of the fitted maximal effect; on the % scale 0 is the no-effect control and ±100 the full control effect; nearly all actives have a fitted effect of over 80% in size
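Compound-treated chaperonin, 25 nM final, turns over 10 uM ATP at 37°C for 30 min following a 10 min preincubation; ADP generated competes with ADP-d2 for Eu-cryptate antibody, lowering FRET.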
An asterisk follows results filed as active; ? = inconclusive; . = not tested or not shown. Unless noted, the call rests on the fitted dose curve; in most records, active means well fitted curve in the direction sought with a large enough effect; inconclusive means small, poorly fitted or top-dose-only effect, or another doubt; inactive means no such curve, though single readings can be large; an effect the other way counts as inactive or inconclusive.

SMILES	p53 reactivation	ASM inhibitor	uPA surface inh	KCNH2 3.1 block	hERG WT inh	MmCpn inh
CCc1cccc(NC(=O)c2cnn(-c3ccccc3)c2C)c1	?	-5.5%	?	-29.8	-3.4	1.7%
OCC1(CCOc2ccccc2)CCN(C2Cc3ccccc3C2)CC1	-1.3%	2.0%	-2.9%	-76.6*	15.2	3.1%
O=C(CC(c1ccccc1)C1CCCCC1=O)c1ccccc1 (stereo not given)	.	-1.1%	4.1%	3.4	-0.1	.
Cn1c(=O)c(C(=O)CCl)c(N)n(Cc2ccccc2)c1=O	-6.5%	-2.5%	-8.1%	-7.5	-14.8	-0.5%
COC(=O)c1cc(S(=O)(=O)NCC(C)c2ccccc2)c[nH]1 (stereo not given)	.	.	.	-3.6	-2.1	.
CCCCN(Cc1ccco1)S(=O)(=O)c1csc(C(N)=O)c1	-12.0%	-1.0%	1.0%	-182.1*	-159.1*	0.2%
C[C@@]12C(=O)Nc3cc(Cl)ccc3C(=O)N1[C@H]1c3cc(Br)ccc3OC[C@@H]1[C@@H]2c1ccccc1	-1.3%	-16.9%	?	-43.9	-4.9	-8.6%
CCCCOc1ccc(-c2cn3ccccc3n2)cc1[N+](=O)[O-]	?	-12.8%	7.94µM*	-0.2	-3.2	-0.8%
COc1ccc(C2=CC(=O)C[C@H](c3ccc(Cl)cc3)C2)cn1	-5.9%	-14.4%	5.6%	5.3	10.5	0.0%
CCOC(=O)CNC(=O)C1COc2ccccc2O1 (stereo not given)	-1.7%	4.6%	-5.0%	-5.5	13.3	0.3%
CN1C(=O)/C(=C\c2ccc(N(C)C)cc2)OC1=S	.	5.0%	-3.7%	-23.5	-101.4*	-5.5%
Cc1cccc(NC(=O)c2cc(S(=O)(=O)N3CCCCC3)ccc2Cl)n1	4.4%	1.4%	-1.8%	?	1.4	1.3%
COc1cc(C2C(c3ccccc3)C(c3cc(OC)cc(=O)o3)C2c2ccccc2)oc(=O)c1 (stereo not given)	.	-2.9%	1.9%	-2.6	-5.1	.
CC(=O)c1cccc(OCC(O)CNCCc2ccc(Cl)cc2)c1 (stereo not given)	-5.4%	4.7%	-2.0%	-29.1	0.9	1.8%
Cc1cccc(C(=O)OC(C)C(=O)Nc2ccc(S(=O)(=O)N3CCCC3)cc2)c1O (stereo not given)	-0.3%	-5.9%	-1.3%	-7.3	6.0	-2.1%
Cc1ccc(C(=O)OCC(=O)N2CCOCC2)cc1	?	4.7%	2.5%	?	-1.6	-1.1%
C#CC1(NC(=S)Nc2cccc(OC)c2)CCCCC1	.	.	.	1.2	15.2	.
CCCCCCCNC(=O)C1(CC2CC(c3cccc(Br)c3)=NO2)CCN(C(=O)CCCCCBr)CC1 (stereo not given)	-10.8%	-26.9%	?	-95.9*	-122.7*	0.7%
CCN(C[C@H]1N[C@@](Cc2ccccc2)(C(=O)OC)[C@H]2C(=O)N(C)C(=O)[C@@H]12)C(C)=O	6.6%	-0.5%	-6.1%	-26.1	9.6	-3.4%
O=C(c1ccc2c(c1)OCO2)C1CCCN(Cc2ccc(OC(F)F)cc2)C1 (stereo not given)	1.5%	4.0%	-15.4%	-93.7*	-8.3	-1.6%
CCCN(CC(=O)Nc1ccccc1OC)C(=O)c1ccc2c(c1)NC(=O)C(C)S2 (stereo not given)	?	1.0%	6.4%	1.0	7.4	-1.5%
COc1cc(OC)cc(C(=O)NCC(=O)Nc2ccc(-c3ccccc3)cc2)c1	?	-12.4%	-16.3%	-82.2*	2.0	-1.6%
Cc1ccc(-c2nn(C)c(=O)c3ccccc23)cc1CNC(=O)NC1CCCCC1	-1.8%	-0.2%	-2.8%	-165.6*	-142.4*	0.5%
Cc1ccc(S(=O)(=O)N2CCOCC2)cc1NC(=O)CSc1nc2ccccc2c(=O)n1Cc1ccccc1	-6.1%	1.5%	10.7%	?	-20.5	-10.1%
c1ccc(-c2cc3cc4c(cc3cn2)OCO4)cc1	8.91µM*	-5.6%	?	19.5	-14.7	-7.3%
SMILES	p53 reactivation	ASM inhibitor	uPA surface inh	KCNH2 3.1 block	hERG WT inh	MmCpn inh
CNC(=S)NC1CC2CCCC(C1)N2Cc1ccc(C)cc1 (stereo not given)	-3.0%	-3.2%	5.9%	-83.1*	.	-1.0%
CCOC(=O)C(=O)NCC(c1cccs1)S(=O)(=O)c1ccc(C)cc1 (stereo not given)	-2.1%	0.1%	-1.7%	-17.6	-10.9	0.1%
CCCCc1nc2cc(C(=O)N3CCN(c4nc(C)cnc4C)CC3)ccc2o1	?	2.2%	-7.3%	-77.3*	-4.9	1.2%
O=C(Nc1ccnn1C1CCN(Cc2cccnc2)CC1)c1ccccc1Cl	12.6%	0.2%	9.0%	-1.2	23.6	0.4%
Cc1ccc(S(=O)(=O)n2nc(C)cc2C)cc1	10.0%	-2.3%	.	19.4	8.7	1.4%
COc1ccc(C2Nc3ccccc3C(=O)N2Cc2ccccc2)cc1COc1ccc(Cl)cc1Cl (stereo not given)	.	.	.	.	.	0.0%
O=C(Nc1ccn(Cc2ccccc2)n1)c1ccc2c(c1)OCO2	9.2%	3.6%	?	-81.0*	-6.4	-29.6%
COc1ccc(-c2nc(Cn3c(SCc4ccccc4F)nc4ccncc43)c(C)o2)cc1	18.0%	-29.3%	1.5%	-108.9*	11.1	-14.2%
CS(=O)(=O)c1ccc(Cl)c(NC(=O)CSc2nc3ccccc3c(=O)n2Cc2ccco2)c1	-2.4%	-1.0%	-0.7%	-97.6*	-13.4	1.0%
Cc1ccc(-n2nnc(-c3nccs3)n2)cc1	-11.7%	7.7%	2.24µM*	.	.	.
O=C(c1cccc(S(=O)(=O)N2CCOCC2)c1)N(Cc1ccco1)Cc1cccs1	-10.8%	-0.7%	?	-23.0	7.5	2.2%
CCCOc1ccc(/C(CC)=N/NC(=O)C2(C)CC2(Br)Br)cc1 (stereo not given)	-0.6%	-10.2%	-3.9%	-77.0*	6.2	0.1%
COCCn1c(SCC(=O)Nc2ccc(Cl)c(S(=O)(=O)N(C)C)c2)nc2ccccc21	-1.8%	-0.2%	0.8%	3.8	-117.6*	-0.8%
CC1CCN(S(=O)(=O)c2ccc(C(=O)NCc3cccnc3)cc2)CC1	-2.6%	6.6%	2.6%	3.1	-263.4*	1.8%
Cc1ccc([C@H]2N[C@]3(CCCN(Cc4ccc(F)cc4)C3=O)[C@H]3C(=O)N(Cc4ccccc4)C(=O)[C@@H]23)cc1	.	.	.	-8.6	8.4	.
FC(F)(F)Oc1ccc(Nc2nc(N3CCOCC3)nc(N3CCOCC3)n2)cc1	1.7%	-1.1%	26.5%	-77.2*	11.5	1.2%
